# Measurements from PubChem BioAssay AID2013 (Sanford-Burnham Center for Chemical Genomics, 2009).
# Screen size: about 290,000 compounds; about 370 (0.13%) were called active. The sample holds actives, similar compounds and a random draw of the others, so the mix is not that of the screen. Results with a measured potency or affinity are listed apart. Unmarked numbers belong to inactive results.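 How the source made its calls: active means spots per cell inhibited over 60%, with over 100 cells counted and total cytoplasm intensity under 500,000; inconclusive means wells with under 100 cells, flagged as likely toxic; inactive means the rest.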
# Target: G-protein coupled receptor 55 (Homo sapiens) (UniProt Q9Y2T6)
# Assay: inhibition of LPI-stimulated GPR55 beta-arrestin translocation – imaging, U2OS, beta-arrestin-GFP, LPI agonist, primary screen (AID 2013);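 further: U2OS cells stably carrying GPR55 and arrestin-GFP stimulated by 5 µM LPI near EC80; imaged beta-arrestin-GFP aggregate spots per cell after agonist stimulation; plate controls were LPI-stimulated DMSO wells for no effect and DMSO wells without LPI for full effect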
# Conditions: LPI antagonism, at 10 µM, active compounds read high
# Sequence of G-protein coupled receptor 55 (Homo sapiens) (Q9Y2T6 whole entry, looked up): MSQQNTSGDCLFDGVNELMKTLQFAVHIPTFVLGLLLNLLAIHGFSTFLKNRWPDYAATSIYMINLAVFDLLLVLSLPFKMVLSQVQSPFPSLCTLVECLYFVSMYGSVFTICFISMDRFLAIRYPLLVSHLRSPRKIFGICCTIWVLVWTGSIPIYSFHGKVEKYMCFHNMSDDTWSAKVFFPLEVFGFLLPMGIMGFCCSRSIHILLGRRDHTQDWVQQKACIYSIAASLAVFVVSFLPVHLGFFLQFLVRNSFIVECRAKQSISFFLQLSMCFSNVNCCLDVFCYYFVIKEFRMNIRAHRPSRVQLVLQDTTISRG
row,Structure (SMILES),inhibition
1,O=C(Cn1cnc2ccccc2c1=O)Nc1cccc(-c2nnc3n2CCCCC3)c1,-5.4%
2,O=C(N1CCCC1)C(F)(F)Oc1ccc(F)cc1,10.6%
3,CC(C)C(=O)Nc1ccc(N2CCN(c3ccc(F)cc3)CC2)cc1,7.7%
4,CN1CCN(C(=O)c2cnn(-c3ccccc3)c2NC(=O)c2ccccc2Br)CC1,2.7%
5,N=C1SCC(=O)N1c1ncc(Cc2ccc(F)cc2)s1,12.6%
6,COc1ccccc1NC(=O)CN1CCN(C2c3ccccc3-c3ccccc32)CC1,59.8%
7,COC(=O)CCC(=O)OC1(C)C(=O)C=C2C=C(C3CC3)N(C3CC3)C=C2C1=O (centres undefined),5.7%
8,O=c1c(-c2ccc(Cl)cc2)coc2c(CN3CCOCC3)c(O)ccc12,-5.8%
9,CCOC(=O)c1c(NC(=O)c2ccncc2)sc(C)c1C,-0.7%
10,COC(=O)c1c(NC(NC(=O)CC(C)C)C(Cl)(Cl)Cl)sc2c1CCC2 (centres undefined),60%
11,COc1ccc(C2CC(=O)c3cnn(-c4nc(C)cc(C)n4)c3C2)cc1OC (centres undefined),6.6%
12,FC(F)(F)c1cccc(Cc2noc(CN3CCC(c4ccncc4)CC3)n2)c1,5.1%
13,CC(=O)O[C@@H]1[C@H]2[C@@H](C[C@@H](C)[C@@H]3CCC(=O)[C@@]13C)OC(=O)[C@@H]2C,6.6%
14,Cc1cccn2c(=O)c(/C=C(\C#N)S(=O)(=O)c3ccccc3)c(N3CCN(Cc4ccccc4)CC3)nc12,22.8%
15,CCN(CC)c1ncnc2scc(C3COc4ccccc4O3)c12 (centres undefined),31%
16,Cc1cc(C)n(CC(=O)N/N=C/c2cccs2)n1,7.5%
17,C=CCN(C(=O)CNC(=O)c1ccco1)C(C(=O)NC1CCCCC1)c1ccccc1 (centres undefined),-5.9%
18,COc1ccc(-c2cn[nH]c2-c2ccc(OCC(=O)NN)cc2O)cc1,-13.4%
19,CC(c1nnnn1C(C)(C)C)N(Cc1cccnc1)Cc1ccccc1Cl (centres undefined),11.1%
20,CC1(c2cc([N+](=O)[O-])cc([N+](=O)[O-])c2)CC(C)(C)N(C(=O)c2ccccc2)c2ccccc21 (centres undefined),-0.2%
21,CC(=O)Nc1ccc(NC(=O)C(Sc2ccccc2)c2ccccc2)cc1 (centres undefined),-1.5%
22,CNC(=S)N(CCc1c(C)[nH]c2ccc(C)cc12)Cc1cccs1,-0.9%
23,COc1ccc2cc(C(=O)C3CCCN(C(=O)c4cc5nc(C)cc(C)n5n4)C3)ccc2c1 (centres undefined),-6.7%
24,COCCNC(=O)C(OC(=O)CC1Sc2ccccc2NC1=O)c1ccncc1 (centres undefined),1.2%

row,Structure (SMILES),inhibition
1,c1ccc(-c2nc(-n3ccnc3)nc(-n3ccnc3)n2)cc1,4.8%
2,COc1cc(C2C(C#N)=C(N)Oc3c2c(-c2ccccc2)nn3-c2ccccc2)cc(OC)c1OC (centres undefined),-13.1%
3,Cc1cccn2c(=O)c3cc(C(=O)NC4CCCC4)c(=N)n(C4CCCCC4)c3nc12,19.8%
4,CC(=O)O[C@@H]1[C@H]2[C@@H](C[C@@H](C)[C@@H]3C=CC(=O)[C@@]13C)OC(=O)[C@@H]2C,-2%
5,CCCCCCSc1nc(O)c(C2OC(=O)c3c2ccc(OC)c3OC)c(=O)n1CC (centres undefined),2.6%
6,Cc1ccc(-c2noc(CCC(=O)N(C)c3ccccc3C)n2)cc1,-2.6%
7,COC(CNC(=O)c1ccc(CS(=O)(=O)c2ccc(Br)cc2)o1)OC,-14.8%
8,Cc1ccccc1NC1=C/C(=N\S(=O)(=O)c2cccs2)c2ccccc2C1=O,-11.4%
9,COc1cc(/C=C2\C(=O)N(c3ccc(NC(C)=O)cc3)N=C2c2ccccc2)ccc1O,89.7% (active)
10,C#CCNC(=O)C1=C[C@@H](c2csc3ccccc23)[C@H](CCCO)[C@@H](OCC)O1,14.1%
11,COCCNC(=O)c1cccc2c1-c1ccccc1C2=O,4%
12,O=S(=O)(CCC1CCCCN1)c1ccccc1 (centres undefined),0.5%
13,C#CCN1C(=O)S/C(=C\c2ccc(-c3ccc(Cl)c(C(=O)O)c3)o2)C1=O,-15.9%
14,CCOC(=O)c1ccc(NC(=O)c2ccc3c(c2)C(=O)N(Cc2cccnc2)C3=O)cc1,-16.9%
15,CCOc1ccc(CN2CCNC(=O)C2CC(=O)NCc2csc(C)n2)cc1 (centres undefined),-5.2%
16,O=C(Nc1ccnn1C1CCN(Cc2cc3ccccc3[nH]2)CC1)C1CCOC1 (centres undefined),1.9%
17,Cn1nc(C(=O)NCc2ccco2)c2ccccc2c1=O,-3.1%
18,CCOC(=O)c1cc(C#N)c(SC)nc1-c1ccccc1,18%
19,COc1cccc(NC(=O)c2cccc(C(=O)Nc3cccc(OC)c3)c2)c1,-0.6%
20,CSc1nsc(SC)c1NC(=O)N1CCCCC1,3.9%
21,COc1ccc(OC)c(/C=C/C(=O)Nc2cccc(S(=O)(=O)N3CCCC3)c2)c1,-3.3%
22,CCOC(=O)C1=C(C)NC(C)=C(C(=O)OC)C1c1cccc([N+](=O)[O-])c1 (centres undefined),14.8%
23,CCC(C)n1c(SCC(=O)Nc2cc(C)on2)nc2ccccc2c1=O (centres undefined),15.5%
24,COC(=O)C1=C(C)N(Cc2ccccc2)C(=O)N[C@H]1c1cccc(C(F)(F)F)c1,6.8%

row,Structure (SMILES),inhibition
1,O=C1/C(=C/c2cccnc2)SC(=S)N1C1CCS(=O)(=O)C1 (centres undefined),3.6%
2,C=C1C(=O)O[C@H]2C[C@]3(C)C([C@@H](OC(=O)/C(C)=C/C)[C@H]12)[C@](C)(O)CC[C@H]3O (some centres undefined),10.2%
3,Cc1c(C(=O)NC2CCCCC2C)oc2ccccc12 (centres undefined),0.8%
4,CC(=O)/C=C1\N(C)c2ccc(C)cc2C1(C)C,9.7%
5,COc1ccc2cc(C(=O)CS(=O)(=O)c3ccccc3)c(=O)oc2c1,-4.7%
6,CC(=O)c1ccc(N2CCN(C3CCC(C(C)(C)C)CC3)CC2)cc1 (centres undefined),9%
7,O=C(NCc1ccc2c(c1)OCO2)Nc1ccc(Cl)cc1,-2.2%
8,Cc1ccccc1CN(C)CC(=O)Nc1ccccc1Oc1ccccc1,52.5%
9,Cc1ccccc1N=Nc1c(C)[nH]n(C(N)=S)c1=O,93.2% (active)
10,Cc1cccc(C)c1-n1cccc1/C=C1\SC(=S)N(c2cccc(C(=O)O)c2)C1=O,21.8%
11,Cc1ccc(C(=O)NC(=S)Nc2ccccc2N2CCOCC2)cc1C,0.3%
12,CCOC(=O)CC(NC(=O)CCS(=O)(=O)c1ccc2c(c1)n(C)c(=O)c(=O)n2C)c1ccc(C)cc1 (centres undefined),10.2%
13,COc1ccc(C2c3ccc4ccccc4c3Oc3ncn(Cc4ccco4)c(=N)c32)cc1OC (centres undefined),96.1%
14,C=CCN(C(=O)CNC(=O)c1ccco1)C(C(=O)NC1CCCCC1)c1ccc(F)cc1 (centres undefined),73.3% (active)
15,O=C1CSC(c2ccc(Cl)cc2Cl)N1c1ccccn1 (centres undefined),22.4%
16,O=C(NC1CCN(Cc2ccc(F)cc2)CC1)c1ccccc1,6.4%
17,COc1ccc(C(=O)OCC(=O)NC2CCCC2)c(OC)c1OC,3.7%
18,COc1ccccc1OCC(=O)NCc1nc(-c2ccccc2)no1,4.4%
19,COCCN=C1N[C@@H](c2ccccc2)C(C(=O)OC)=C(C)N1Cc1ccccc1,31.4%
20,COC(=O)C1C(C(=O)OC)C1(c1ccccc1)c1ccccc1 (centres undefined),5.7%
21,N=C1C(c2nc(-c3ccc(Cl)cc3)cs2)=C(O)CN1CCCN1CCOCC1,14.9%
22,O=C(O)CSCC(=O)Nc1ccc(S(=O)(=O)N2CCCCC2)cc1,8.7%
23,COc1ccc(C2c3ccc(O)cc3Oc3ncn4nc(-c5ccncc5)nc4c32)cc1OC (centres undefined),5.3%
24,CC(C)CCNCC(O)CON=C1c2ccccc2-c2ccccc21 (centres undefined),35%

row,Structure (SMILES),inhibition
1,N#CC(C#N)=C1C=C2C=C(N3CCCCC3)CCC2CC1 (centres undefined),3.1%
2,CCn1c(SCC(N)=O)nc2c(c1=O)C1(CCCC1)Cc1ccccc1-2,1.3%
3,O=C(NCCCN1CCN(c2ccc(F)cc2)CC1)NC12CC3CC(CC(C3)C1)C2,-1.6%
4,O=[N+]([O-])c1ncn(C23CC4CC(CC(C4)C2)C3)n1,-8.9%
5,COc1ccc(C(CNC(=O)C(C)(C)Oc2ccc(Cl)cc2)N2CCCCC2)cc1 (centres undefined),3.2%
6,O=C(CCCn1c(=O)[nH]c2ccccc2c1=O)N1CCN(c2ccccn2)CC1,3.9%
7,Cc1ccc(NC(=O)Nc2cc(Cl)ccc2C2COC(=O)C2=N)cc1 (centres undefined),7.5%
8,Cc1cccc(C)c1NC(=O)C(Cl)C(=O)c1ccccc1 (centres undefined),2.5%
9,COc1ccccc1NS(=O)(=O)c1cc(NC(=O)CC(C)(C)C)ccc1N1CCOCC1,6.1%
10,N=c1n(CC(=O)c2cccc([N+](=O)[O-])c2)c2ccccc2n1Cc1ccccc1,28.3%
11,COc1ccc(CN2C(=O)/C(=C/c3ccc(-c4ccc(Cl)c(C(=O)O)c4)o3)SC2=S)cc1,34.2%
12,CCc1nc(NC(=O)Cc2csc(C)n2)sc1C(=O)OC,14.5%
13,CC(=O)C1=C(C)NC(SCC(=O)c2ccc(F)cc2)=C(C#N)C1c1ccco1 (centres undefined),16.8%
14,Cc1cc(C)c(C(=O)CN2C(=O)NC3(CCC(C)CC3)C2=O)cc1C (centres undefined),0.1%
15,COc1cc(OC)c(-c2sc(Nc3ccccc3)n[n+]2-c2ccc(F)cc2)cc1OC,-3%
16,Clc1ccc(-c2nnnn2-c2ccc(Cl)cc2)cc1,7.1%
17,Cc1cccc(NC(=O)C2CC(O)CN2C(=O)Oc2ccccc2)c1 (centres undefined),2.6%
18,O=C(CN1C(=O)S/C(=C\c2ccc(Cl)cc2)C1=O)NCCCn1ccnc1,-24.8%
19,CCn1c(SCC(=O)Nc2ccc(OC)cc2)nnc1-c1ccco1,2.2%
20,CSc1ncc(Cl)c(C(=O)Nc2ccc(S(=O)(=O)N3CCOCC3)cc2)n1,29.9%
21,Cn1c(=O)n(C/C=C/c2ccccc2)c(=O)c2c1nc1n2CCCN1Cc1ccccc1,12.5%
22,Cc1ccc(-c2nc(-c3nccc4ccccc34)oc2-c2ccccc2)cc1,25%
